Laboratory results as given in the supplement of paper PMC9177965.
“And” between values parts separate entries of the source, which are not always exact repeats. Identical values can stand only once.

These compounds were tested on HT29 sg-Ctrl (RNF43 wildtype) (assay: cell viability activity relative to DMSO (negative = inhibition); higher = more viable cells (less growth inhibition)). Conditions: 5 µM; 96 h.
Protocol: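 Broad Repurposing Library primary screen at a single dose of 5 uM. HT29 sg-Ctrl and HT29 RNF43 G659fs CRISPR-edited isogenic cells were seeded at 2500 cells/well in 384-well plates in duplicate and treated for 96 h. Viability was read by CellTiter-Glo and reported as % activity relative to DMSO, with MG132 as the positive control (negative = growth inhibition).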

SMILES | cell viability activity
CC(C)[C@]12O[C@H]1[C@@H]1O[C@]13[C@]1(O[C@H]1C[C@H]1C4=C(CC[C@@]13C)C(=O)OC4)[C@@H]2O | -87.8% and -92.2%
C=C(C)[C@H]1Cc2c(ccc3c2O[C@@H]2COc4cc(OC)c(OC)cc4[C@@H]2C3=O)O1 | -75.8%
CCCCCCCCCCCCCCCC[n+]1ccccc1 | -79.9%
CCN(CC)CCO[C@H]1CC[C@@]2(C)C(=CC[C@@H]3[C@@H]2CC[C@]2(C)C(=O)CC[C@@H]32)C1 | -52.8%
O=Cc1cn(Cc2ccc(Cl)cc2)c2ccccc12 | -88.6%
NC(=O)c1cn([C@@H]2O[C@H](CO)[C@@H](O)[C@H]2O)c2ncnc(N)c12 | -93%
O=C(C[C@H]1NCCC[C@@H]1O)Cn1cnc2cc(Br)c(Cl)cc2c1=O | -86.5%
C[C@@]1(CO)[C@H](O)CC[C@@]2(C)[C@H]1CC[C@H]1C[C@@H]3C[C@@]12CC[C@]3(O)CO | -34.1%
O=[N+]([O-])C=Cc1ccc2c(c1)OCO2 | -21%
C[C@H]1CCC/C=C/[C@@H]2C[C@H](O)C[C@H]2[C@H](O)/C=C/C(=O)O1 | -98.3% and -96.8%
O=C1C=C2C=C[C@@H]3C[C@@]2(O1)[C@H]1CCCCN31 | -6.19%
C[C@]12CC[C@H]3[C@@H](CC[C@]4(O)C[C@@H](O)CC[C@]34C=O)[C@@]1(O)CC[C@@H]2C1=CC(=O)OC1 | -75.5%
C[C@]12CC[C@H](O)C[C@H]1CC[C@@H]1[C@@H]2CC[C@]2(C)[C@@H](C3=CC(=O)OC3)CC[C@]12O | -86.7%
COc1cc2cc(c1Cl)N(C)C(=O)C[C@H](OC(=O)C(C)C)[C@]1(C)O[C@@H]1[C@H](C)[C@@H]1C[C@@](O)(NC(=O)O1)[C@H](OC)/C=C/C=C(\C)C2 | -61.7%
COc1cc2c(c(OC)c1OC)-c1ccc(OC)c(=O)cc1[C@@H](NC(C)=O)CC2 | -46.1% and -57.8%
Clc1cccc(SC2CCNCC2)n1 | -64.7%
CC[C@@]1(O)C(=O)OCc2c1cc1n(c2=O)Cc2cc3ccccc3nc2-1 | -91.5%
Cc1sc2c(c1C)C(c1ccc(Cl)cc1)=N[C@@H](CC(=O)Nc1ccc(O)cc1)c1nnc(C)n1-2 | -59.2%
C[C@@H]1CC[C@@]2(OC1)O[C@H]1C[C@H]3[C@@H]4CC=C5C[C@@H](O[C@@H]6O[C@H](CO)[C@@H](O[C@@H]7O[C@@H](C)[C@H](O)[C@@H](O)[C@H]7O)[C@H](O)[C@H]6O[C@@H]6O[C@@H](C)[C@H](O)[C@@H](O)[C@H]6O)CC[C@]5(C)[C@H]4CC[C@]3(C)[C@H]1[C@@H]2C | -63.5%
C[C@]12O[C@H](C[C@]1(O)CO)n1c3ccccc3c3c4c(c5c6ccccc6n2c5c31)CNC4=O | -84.6%

SMILES | cell viability activity
CCNC(=O)C[C@@H]1N=C(c2ccc(Cl)cc2)c2cc(OC)ccc2-n2c(C)nnc21 | -59.5%
CC[C@@H](C(=O)[C@@H](C)[C@@H](O)[C@H](C)[C@@H]1O[C@@H]([C@@H](CC)C(=O)O)CC[C@@H]1C)[C@H]1O[C@]2(C=C[C@@H](O)[C@]3(CC[C@@](C)([C@H]4CC[C@](O)(CC)[C@H](C)O4)O3)O2)[C@H](C)C[C@@H]1C | -71.9%
COC(=O)NC(=S)Nc1ccccc1NC(=S)NC(=O)OC | -38.9%
C/C(=C\c1csc(C)n1)[C@@H]1C[C@@H]2O[C@]2(C)CCC[C@H](C)[C@H](O)[C@@H](C)C(=O)C(C)(C)[C@@H](O)CC(=O)O1 | -72.3%
C/C1=C/C[C@@H](/C(C)=C/c2csc(C)n2)OC(=O)C[C@H](O)C(C)(C)C(=O)[C@H](C)[C@@H](O)[C@@H](C)CCC1 | -42.3%
c1ccc2c(c1)[I+]c1ccccc1-2 | -52.1%
COc1cc([C@@H]2c3cc4c(cc3[C@H](O)[C@H]3COC(=O)[C@H]23)OCO4)cc(OC)c1OC | -58.2%
CN1CCN(c2cccc3[nH]c(=O)oc23)CC1 | -54.8%
COc1ccc(C[C@H]2NC[C@H](O)[C@H]2OC(C)=O)cc1 | -95.3%
CC[C@H]1CN2CCc3cc(OC)c(OC)cc3[C@@H]2C[C@@H]1C[C@H]1NCCc2cc(OC)c(OC)cc21 | -92.7% and -98.3%
Oc1cccc2cccnc12 | -34.8%
COC(=O)C[C@](O)(CCC(C)(C)O)C(=O)O[C@@H]1C(OC)=C[C@]23CCCN2CCc2cc4c(cc2[C@H]13)OCO4 | -83.6%
CO[C@H]1C[C@H](O[C@H]2CC[C@@]3(C)[C@H](CC[C@@H]4[C@@H]3CC[C@]3(C)[C@@H](C5=CC(=O)OC5)[C@@H](OC(C)=O)C[C@]43O)C2)O[C@@H](C)[C@@H]1O | -90.4%
Cc1sc2c(c1C)C(c1ccc(Cl)cc1)=N[C@@H](CC(=O)OC(C)(C)C)c1nnc(C)n1-2 | -61.7%
N#CC(C#N)=NNc1cccc(Cl)c1 | -68.2%
CC1CC(C)C(=O)C(C(O)CC2CC(=O)NC(=O)C2)C1 (stereo not given) | -81.2%
COc1ccc(CCN2CCC(Nc3nc4ccccc4n3Cc3ccc(F)cc3)CC2)cc1 | -3.92%
C[C@]12CC[C@H](O)C[C@H]1CC[C@@H]1[C@@H]2C[C@@H](O)[C@]2(C)[C@@H](C3=CC(=O)OC3)CC[C@]12O | -79.8%
CC(=O)O[C@@]12CO[C@@H]1C[C@H](O)[C@@]1(C)C(=O)[C@H](O)C3=C(C)[C@@H](O)C[C@@](O)([C@@H](OC(=O)c4ccccc4)[C@H]21)C3(C)C | -62.6%
C/C(=C\c1csc(C)n1)[C@@H]1C[C@@H]2O[C@@H]2CCC[C@H](C)[C@H](O)[C@@H](C)C(=O)C(C)(C)[C@@H](O)CC(=O)O1 | -51.9%
